Only a selection was taken, and hits are over-represented in it overall.
aSyn yeast rescue: rescues yeast growth from alpha-synuclein toxicity; S. cerevisiae alpha-synuclein toxicity rescue, BacTiter-Glo growth, 24 h; Potency, µM (series often up to 46.1 µM), usual class: activators; actives 0.02% (n = 94,000); AID 1347070; active = well fitted activation curve with a large enough effect; note: 0% is about no effect
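Growth restoration measured by BacTiter-Glo luminescence after 24 hr at 30 deg C; alpha-synuclein yeast, raffinose-pregrown to mid-log, were added at OD600=0.02 in galactose medium onto pinned compounds.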
* hit, by the source's call; i = inactive. Potency is the fitted concentration of half-maximal effect.

SMILES	aSyn yeast rescue
Cn1c(=O)c(=O)n(C)c2cc(NC(=O)c3cccc(F)c3)c(Cl)cc21	i
O=C(CSc1oc(-c2ccc(F)cc2)nc1S(=O)(=O)c1ccccc1)c1ccc(Cl)cc1	i
O=C(CCn1c(=O)c2ccccc2n(Cc2cccc(Cl)c2)c1=O)NCCc1ccccc1	i
COc1ccccc1NC(=O)Cn1c(=O)n(Cc2nc(-c3ccccc3)no2)c(=O)c2ccccc21	i
Cc1oc(-c2ccc(Cl)cc2)nc1CSCC(=O)NCc1ccccc1Cl	i
CSc1cccc(NC(=O)c2cccc(N3CCCS3(=O)=O)c2)c1	i
CC1=C(c2ccc(C)c(C)c2)S(=O)(=O)N(Cc2ccc(C(=O)Nc3cc(F)ccc3F)cc2)C1=O	i
CCOc1ccc(OCC)c(NC(=O)c2cc(-c3cccs3)nc3ccccc23)c1	i
CCCCCN1C(C(=O)c2ccccc2)=C(NC(=O)c2ccc(C)cc2)c2ccccc2S1(=O)=O	i
Cc1ccc(NC(=O)CCCN2C(=O)COc3ccc(C)cc32)c(C)c1	i
Cc1ccc(C)c(N2CCN(C(=O)c3cc(S(=O)(=O)N4CCC(C)CC4)cn3C)CC2)c1	i
Cc1ccc2nc(-c3ccc(Cl)c(NC(=O)c4cccc([N+](=O)[O-])c4C)c3)oc2c1	i
COc1ccc(CNS(=O)(=O)c2ccc(-c3cc(C(F)(F)F)on3)s2)cc1OC	i
CCN(CC)S(=O)(=O)c1ccc2c(c1)N(CC(=O)N1CCN(c3ccccc3F)CC1)C(=O)CO2	i
CCCN(CCC)CCCNC(=O)c1cc2c(=O)oc3ccc(C)cc3c2s1	13µM*
Cc1ccc(C(=O)c2cn(Cc3ccccc3F)c3cc4c(cc3c2=O)OCO4)cc1	i
CCOC(=O)c1scc(-c2ccccc2)c1S(=O)(=O)Nc1ccccc1OC	i
CC(C)OCCCNC(=O)CCCN1C(=O)CCn2nc(-c3cccn3C)cc21	i
CCc1ccc(NS(=O)(=O)c2c(-c3ccccc3)csc2C(=O)OC)cc1	25µM*
COC(=O)c1cccc(NC(=O)c2nsc3ccccc23)c1	i
Cc1cc(C)c(NC(=O)CCCN2C(=O)COc3ccc(C)cc32)c(C)c1	i
COc1ccc(CNC(=O)c2cc(C)nc3c2c(C)nn3-c2cccc(Cl)c2C)cc1	i
COc1ccc2c(Sc3ccccc3)c(C(=O)NCc3cc(Br)ccc3OC)[nH]c2c1	i
CSc1ncc(Cl)c(C(=O)Nc2ccc(S(=O)(=O)N3CCC(C)CC3)cc2)n1	i
CC1CCc2c(sc3nnn(CC(=O)Nc4c(C(C)C)cccc4C(C)C)c(=O)c23)C1 (stereo not given)	i

Screens as filed in PubChem.
